# Experimental data from PubChem BioAssay (EPA / NIEHS).
# Results filed as inconclusive are left out. Active and inactive are the calls of the source. Rule for the calls: active = hit-call score of the fitted dose curve at least 0.9, where 1 is the maximum; inconclusive = response in the unintended direction; inactive = score below 0.9.
# Target: Androgen Receptor/SRC-1 Co-activator, AR (gene 367) (UniProt P10275)
# Assay: OT_AR_ARSRC1_0960: Odyssey Thera (OT) 16-hour HEK293T Protein-Complementation Assay for Androgen Receptor/SRC-1 Co-activator (AID 2283353);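 note: actives raise the signal above DMSO so potency reflects increased AR and SRC-1 complex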
# Summary of the method: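 Split-Venus PCA, AR/SRC-1 fusions, stable HEK293T; 16 h compound exposure; imaged at 488 and 635 nm; N/C ratio (488 nm channel), min 400 cells/image; positive-direction fit, DMSO baseline.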
# Chain of Androgen Receptor/SRC-1 Co-activator, AR (gene 367) (P10275 whole entry, looked up): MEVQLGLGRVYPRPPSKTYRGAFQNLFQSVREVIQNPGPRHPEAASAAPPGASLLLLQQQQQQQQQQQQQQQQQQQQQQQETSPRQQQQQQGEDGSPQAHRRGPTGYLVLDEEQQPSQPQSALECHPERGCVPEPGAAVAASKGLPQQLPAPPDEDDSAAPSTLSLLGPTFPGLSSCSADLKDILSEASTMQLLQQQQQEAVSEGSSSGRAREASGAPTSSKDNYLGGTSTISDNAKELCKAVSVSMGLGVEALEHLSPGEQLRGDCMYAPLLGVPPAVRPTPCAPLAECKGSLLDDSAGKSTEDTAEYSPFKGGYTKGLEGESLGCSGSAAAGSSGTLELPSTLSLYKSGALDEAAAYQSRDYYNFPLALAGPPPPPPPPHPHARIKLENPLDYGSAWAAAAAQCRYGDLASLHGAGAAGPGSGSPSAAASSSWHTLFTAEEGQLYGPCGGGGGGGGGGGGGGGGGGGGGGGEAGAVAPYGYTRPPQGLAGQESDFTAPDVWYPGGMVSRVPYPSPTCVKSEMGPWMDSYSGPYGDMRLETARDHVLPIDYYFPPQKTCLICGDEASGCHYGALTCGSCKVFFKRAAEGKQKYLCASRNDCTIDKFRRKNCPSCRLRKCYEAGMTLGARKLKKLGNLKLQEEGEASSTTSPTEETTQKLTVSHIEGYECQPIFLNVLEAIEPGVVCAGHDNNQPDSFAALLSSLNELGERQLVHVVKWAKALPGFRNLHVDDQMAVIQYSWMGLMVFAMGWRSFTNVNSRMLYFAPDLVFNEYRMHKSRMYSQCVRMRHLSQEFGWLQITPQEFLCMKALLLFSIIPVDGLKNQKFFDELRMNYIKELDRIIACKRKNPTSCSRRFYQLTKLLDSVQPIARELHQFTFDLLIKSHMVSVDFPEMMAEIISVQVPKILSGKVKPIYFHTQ
Structure (SMILES),outcome,AC50
Cc1nc(-c2ccccn2)ncc1C(=O)Nn1cc(C)c2cc(F)ccc21,inactive,
COc1cc2c(c(OC)c1OC)-c1ccc(OC)c(=O)cc1[C@@H](NC(C)=O)CC2,,0.133 µM (active)
CCN(CC)C(=S)SSC(=S)N(CC)CC,,59.6 µM (active)
COc1cc(C(C)C)c2c(c1)S(=O)(=O)N(COc1cc(=O)n3cccc(OCCN4CCCCC4)c3n1)C2=O,,10.6 µM (active)
CCCCCCCCCCCCCCCCOS(=O)(=O)O,inactive,
COCc1nnc(-c2ccc[n+]([O-])c2)n1-c1c(Cl)c(Cl)cc2[nH]c(=O)c(=O)[nH]c12,inactive,
C=CCc1cc(S(=O)(=O)c2ccc(O)c(CC=C)c2)ccc1O,,69.1 µM (active)
CCCCC(CC)C(=O)OCCOCCOCCOC(=O)C(CC)CCCC (centres undefined),inactive,
CCCCCCOC(=O)CC(CC(=O)OCCCCCC)(OC(=O)CCC)C(=O)OCCCCCC,inactive,
CCc1cccc(CC)c1N,inactive,
OCc1ccccc1,inactive,
OCCOCCOCCO,inactive,
CCCCOC(=O)c1ccccc1,inactive,

# Target: Androgen Receptor/SRC-1 Co-activator, AR (gene 367) (UniProt P10275)
# Assay: OT_AR_ARSRC1_0480: Odyssey Thera (OT) 8-hour HEK293T Protein-Complementation Assay for Androgen Receptor/SRC-1 Co-activator (AID 2283354);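 note: hits raise the complementation signal above DMSO so AC50 marks enhancers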
# Summary of the method: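 HEK293T cells stably expressing AR and SRC-1 fused to split Venus YFP fragments via (Gly4Ser)2 linkers were read 8 h after compound dosing. Complementation was imaged at 488 and 635nm, and nuclear/cytoplasmic fluorescence ratio (488nm) was taken over ≥400 cells; gain-of-signal versus DMSO.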
Structure (SMILES),outcome,AC50
Cc1nc(-c2ccccn2)ncc1C(=O)Nn1cc(C)c2cc(F)ccc21,inactive,
COc1cc2c(c(OC)c1OC)-c1ccc(OC)c(=O)cc1[C@@H](NC(C)=O)CC2,inactive,
CCN(CC)C(=S)SSC(=S)N(CC)CC,,23.9 µM (active)
COc1cc(C(C)C)c2c(c1)S(=O)(=O)N(COc1cc(=O)n3cccc(OCCN4CCCCC4)c3n1)C2=O,,18.1 µM (active)
CCCCCCCCCCCCCCCCOS(=O)(=O)O,inactive,
COCc1nnc(-c2ccc[n+]([O-])c2)n1-c1c(Cl)c(Cl)cc2[nH]c(=O)c(=O)[nH]c12,inactive,
C=CCc1cc(S(=O)(=O)c2ccc(O)c(CC=C)c2)ccc1O,,82.7 µM (active)
CCCCC(CC)C(=O)OCCOCCOCCOC(=O)C(CC)CCCC (centres undefined),inactive,
CCCCCCOC(=O)CC(CC(=O)OCCCCCC)(OC(=O)CCC)C(=O)OCCCCCC,inactive,
OCCOCCOCCO,inactive,
CCCCOC(=O)c1ccccc1,inactive,

# Target: Estrogen receptor (Homo sapiens) + Estrogen receptor beta (Homo sapiens) (UniProt P03372+Q92731)
# Assay: OT_ER_ERaERb_1440: Odyssey Thera (OT) 24-hour HEK293T Protein-Complementation Assay for Estrogen Receptor-alpha/-beta Homodimer (AID 2283356);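 note: heteromer of ER alpha and ER beta binding domains; hits raise reporter fluorescence and both agonists and antagonists give an increase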
# Summary of the method: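 24 h exposure; HEK293T PCA cells with ERα/ERβ LBD fragments; signal rise in nuclear or whole-cell fluorescence over vehicle.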
# Chain of Estrogen receptor (Homo sapiens) + Estrogen receptor beta (Homo sapiens) (P03372 whole entry, looked up, the tested form may be a part): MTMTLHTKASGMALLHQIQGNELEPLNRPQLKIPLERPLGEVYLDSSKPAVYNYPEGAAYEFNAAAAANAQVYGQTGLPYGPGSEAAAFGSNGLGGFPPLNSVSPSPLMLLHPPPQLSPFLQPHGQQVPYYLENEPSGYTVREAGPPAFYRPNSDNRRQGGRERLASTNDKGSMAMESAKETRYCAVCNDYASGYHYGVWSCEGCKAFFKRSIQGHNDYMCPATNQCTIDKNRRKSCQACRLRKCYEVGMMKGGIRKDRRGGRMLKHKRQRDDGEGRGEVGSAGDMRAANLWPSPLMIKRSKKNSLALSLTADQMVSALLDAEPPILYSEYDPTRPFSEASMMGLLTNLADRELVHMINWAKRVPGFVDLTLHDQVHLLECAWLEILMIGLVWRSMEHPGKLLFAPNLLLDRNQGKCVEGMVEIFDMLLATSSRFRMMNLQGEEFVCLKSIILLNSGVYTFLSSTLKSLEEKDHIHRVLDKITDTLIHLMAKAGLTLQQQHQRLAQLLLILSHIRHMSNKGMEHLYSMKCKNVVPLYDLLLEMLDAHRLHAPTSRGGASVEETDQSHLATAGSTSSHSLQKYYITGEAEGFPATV
# Chain of Estrogen receptor (Homo sapiens) + Estrogen receptor beta (Homo sapiens) (Q92731 whole entry, looked up, the tested form may be a part): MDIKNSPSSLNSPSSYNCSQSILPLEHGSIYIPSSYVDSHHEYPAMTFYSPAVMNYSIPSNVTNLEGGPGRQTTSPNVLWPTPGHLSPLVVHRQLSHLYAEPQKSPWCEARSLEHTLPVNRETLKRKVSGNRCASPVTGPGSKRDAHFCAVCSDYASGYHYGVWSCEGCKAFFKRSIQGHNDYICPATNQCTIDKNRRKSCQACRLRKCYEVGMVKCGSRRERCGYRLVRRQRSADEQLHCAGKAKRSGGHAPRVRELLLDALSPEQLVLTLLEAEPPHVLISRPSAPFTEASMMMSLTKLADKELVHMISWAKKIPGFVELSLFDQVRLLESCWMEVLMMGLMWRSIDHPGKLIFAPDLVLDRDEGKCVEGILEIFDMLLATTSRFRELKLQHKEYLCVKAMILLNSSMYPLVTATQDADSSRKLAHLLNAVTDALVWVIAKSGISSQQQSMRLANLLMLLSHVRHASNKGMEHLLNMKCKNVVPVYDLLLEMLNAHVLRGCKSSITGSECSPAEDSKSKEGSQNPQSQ
Structure (SMILES),outcome,AC50
COc1cc2c(c(OC)c1OC)-c1ccc(OC)c(=O)cc1[C@@H](NC(C)=O)CC2,inactive,
Cc1ncc([C@@H](CCCCCCc2ccc3c(n2)NCCC3)CC(=O)O)cn1,inactive,
CC(C)CCCCCCOC(=O)C1CCCCC1C(=O)OCCCCCCC(C)C (centres undefined),inactive,
c1ccc(C(O[C@@H]2CCCN(CCc3ccc4c(c3)OCO4)C2)c2ccccc2)cc1,,62.5 µM (active)
O=C(O)c1ccc2c(c1)nc(C(=O)NC1CCN(C3CC3)CC1)n2Cc1cc(-c2ccc(Cl)s2)on1,inactive,
Cn1cc[nH]c1=S,inactive,
c1ccc2cc3ccccc3cc2c1,inactive,
OC(Cn1cncn1)(Cn1cncn1)c1ccc(F)cc1F,inactive,
CCn1nc(C)c2c1C(=O)NCC(c1ccc(O)cc1)=N2,inactive,
C[C@@H](Oc1ccc(CNC(=O)c2cccnc2Oc2ccc3c(c2)OCO3)c(F)c1)C(=O)O,inactive,

# Target: Estrogen receptor beta (Homo sapiens) (UniProt Q92731)
# Assay: OT_ER_ERbERb_0480: Odyssey Thera (OT) 8-hour HEK293T Protein-Complementation Assay for Estrogen Receptor-beta/-beta Homodimer (AID 2283357);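 note: active means signal gain over DMSO baseline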
# Summary of the method: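 Readout: increase in mean fluorescence intensity (nucleus for agonists; nucleus plus cytoplasm for antagonists) relative to DMSO, from a reporter-fragment complementation of human ER-beta LBD homodimer in HEK293T cells dosed 8 hours.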
# Chain of Estrogen receptor beta (Homo sapiens) (Q92731 whole entry, looked up): as the sequence (Q92731 whole entry, looked up, the tested form may be a part) above
row,Structure (SMILES),outcome
1,Cc1nc(-c2ccccn2)ncc1C(=O)Nn1cc(C)c2cc(F)ccc21,inactive
2,COc1cc2c(c(OC)c1OC)-c1ccc(OC)c(=O)cc1[C@@H](NC(C)=O)CC2,inactive
3,CCN(CC)C(=S)SSC(=S)N(CC)CC,inactive
4,Cc1ncc([C@@H](CCCCCCc2ccc3c(n2)NCCC3)CC(=O)O)cn1,inactive
5,O=S1(=O)CCCO1,inactive
6,NC(N)=O,inactive
7,c1ccc(C(O[C@@H]2CCCN(CCc3ccc4c(c3)OCO4)C2)c2ccccc2)cc1,inactive
8,CCCCCCCC1CCC(=O)O1 (centres undefined),inactive
9,O=C(O)c1ccc2c(c1)nc(C(=O)NC1CCN(C3CC3)CC1)n2Cc1cc(-c2ccc(Cl)s2)on1,inactive
10,CCCCCCCCCCCCCCCCOS(=O)(=O)O,inactive
11,COCc1nnc(-c2ccc[n+]([O-])c2)n1-c1c(Cl)c(Cl)cc2[nH]c(=O)c(=O)[nH]c12,inactive
12,Cn1cc[nH]c1=S,inactive
13,c1ccc2cc3ccccc3cc2c1,inactive
14,C=CCc1cc(S(=O)(=O)c2ccc(O)c(CC=C)c2)ccc1O,inactive
15,CCCc1ccccc1,inactive
16,O=C1CN(N=Cc2ccc([N+](=O)[O-])o2)C(=O)N1,inactive
17,CCCCC(CC)C(=O)OCCOCCOCCOC(=O)C(CC)CCCC (centres undefined),inactive
18,CCCCCCOC(=O)CC(CC(=O)OCCCCCC)(OC(=O)CCC)C(=O)OCCCCCC,inactive
19,CCc1cccc(CC)c1N,inactive
20,OCc1ccccc1,inactive
21,OCCOCCOCCO,inactive
22,CCn1nc(C)c2c1C(=O)NCC(c1ccc(O)cc1)=N2,inactive
23,C[C@@H](Oc1ccc(CNC(=O)c2cccnc2Oc2ccc3c(c2)OCO3)c(F)c1)C(=O)O,inactive
24,NNC(=O)c1ccncc1,inactive
25,O=C(O)CO,inactive

# Target: human Peroxisome Proliferator-activated Receptor alpha (PPARa), PPARA (gene 5465) (UniProt Q07869)
# Assay: NVS_NR_hPPARa: NovaScreen (NVS) Nuclear Receptor Binding Assay for human Peroxisome Proliferator-activated Receptor alpha (PPARa) (AID 2283359);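 note: activity means loss of TR-FRET signal versus DMSO baseline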
# Summary of the method: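 Cell-free binding assay with extracted human protein, read by TR-FRET 1 h after chemical dosing. Loss of signal relative to DMSO baseline indicates binding. Primary screen used duplicate single concentration (25 uM); actives followed up in concentration series.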
# Chain of human Peroxisome Proliferator-activated Receptor alpha (PPARa), PPARA (gene 5465) (Q07869 whole entry, looked up): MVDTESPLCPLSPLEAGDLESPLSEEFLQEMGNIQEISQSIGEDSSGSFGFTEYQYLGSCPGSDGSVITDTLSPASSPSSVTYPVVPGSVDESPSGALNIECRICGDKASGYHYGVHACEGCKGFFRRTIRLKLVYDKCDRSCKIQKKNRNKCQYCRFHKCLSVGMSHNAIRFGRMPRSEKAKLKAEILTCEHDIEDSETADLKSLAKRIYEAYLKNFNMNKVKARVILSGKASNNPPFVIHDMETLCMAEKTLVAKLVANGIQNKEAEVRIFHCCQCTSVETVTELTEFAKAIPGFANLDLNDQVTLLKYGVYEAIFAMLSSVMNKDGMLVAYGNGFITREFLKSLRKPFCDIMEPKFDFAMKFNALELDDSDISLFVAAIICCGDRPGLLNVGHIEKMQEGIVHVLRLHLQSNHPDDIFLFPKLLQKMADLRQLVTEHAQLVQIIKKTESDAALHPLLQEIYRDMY
Structure (SMILES),outcome,AC50
Cc1ncc([C@@H](CCCCCCc2ccc3c(n2)NCCC3)CC(=O)O)cn1,inactive,
COc1cc(C(C)C)c2c(c1)S(=O)(=O)N(COc1cc(=O)n3cccc(OCCN4CCCCC4)c3n1)C2=O,inactive,
O=C(O)c1ccc2c(c1)nc(C(=O)NC1CCN(C3CC3)CC1)n2Cc1cc(-c2ccc(Cl)s2)on1,inactive,
CCCCCCCCCCCCCCCCOS(=O)(=O)O,inactive,
C=CCc1cc(S(=O)(=O)c2ccc(O)c(CC=C)c2)ccc1O,,25 µM (active)
